About 83,000 compounds went through this panel and 20% of them were active in at least one assay; those are over-represented in the sample as a whole.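 Testing used 96-well plates and a 48-hour single-concentration exposure. Example: -40 means 40% of the starting cells died.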 Calls of active or inactive are those of the source. The calls were made as follows: active = growth percent below 10; inactive = the rest.
Experiments:
Experiment in all cases: NCI-60 one-dose screen, 48 h (100 = growth as untreated, 0 = no growth, -100 = all killed)
Settings in all cases: 10 µM unless noted
[1] = system: DU-145 prostate
[2] = system: K-562 leukemia
[3] = system: MALME-3M melanoma
[4] = system: MDA-MB-231 breast
[5] = system: RXF 393 renal
[6] = system: SF-268 CNS
[7] = system: SF-295 CNS
[8] = system: SF-539 CNS
[9] = system: UACC-257 melanoma
[10] = system: HCT-15 colon
[11] = system: HT29 colon
[12] = system: SNB-75 CNS
[13] = system: SNB-19 CNS
[14] = system: U251 CNS
[15] = system: PC-3 prostate
[16] = system: SK-MEL-5 melanoma
[17] = system: UACC-62 melanoma
[18] = system: LOX IMVI melanoma
[19] = system: SK-MEL-28 melanoma
[20] = system: M14 melanoma

Measured: growth

COc1ccc(-c2cn(-c3cccc(C(=O)/C=C/c4cc(OC)c(OC)c(OC)c4)c3)c(=O)[nH]2)cc1
active: [1] 1.51% | [2] 0.142% | [5] -52.8% | [8] -89.1% | [10] 3.15% | [11] -67.1% | [14] -51.8% | [16] -54% | [17] -42.8% | [18] -68% | [19] -33.9%
inactive: [3] 66.2% | [4] 19.4% | [6] 20.1% | [7] 26.4% | [9] 22.8% | [12] 49.6% | [13] 34.2% | [15] 20.6%

CC(C)c1ccc(C(=O)OC(=O)c2ccc(C(C)C)cc2)cc1
inactive: [1] 119% | [2] 74.7% | [3] 86.3% | [4] 116% | [5] 98.5% | [6] 103% | [7] 98.9% | [8] 108% | [9] 105% | [20] 94.5% | [10] 95.1% | [12] 88.6% | [13] 107% | [14] 91.2% | [15] 86.8% | [16] 116% | [17] 99.4% | [18] 91.5% | [19] 115%

Cc1c2c(cn1Cc1ccccc1)CCc1cn[nH]c1-2
inactive: [1] 117% | [2] 51.8% | [3] 105% | [4] 89.3% | [5] 87.6% | [6] 89.6% | [7] 81.5% | [8] 92.7% | [9] 107% | [10] 99.3% | [11] 94.5% | [12] 92.2% | [13] 86.9% | [14] 89.3% | [15] 74.9% | [16] 89% | [18] 90.8% | [19] 105%

COc1ccc(-c2nc3ncccn3c2/C=C/C(=O)c2cc(OC)c(OC)c(OC)c2)cc1
active: [1] 2.9% | [2] 6.79% | [5] -24.4% | [7] -31.5% | [8] -87.2% | [10] 9.73% | [11] 6.11% | [12] 9.26% | [14] -16.8% | [16] -83.2% | [17] -17% | [18] 0.0444% | [19] -47.4%
inactive: [3] 61.8% | [4] 21.1% | [6] 13.4% | [9] 41.2% | [13] 10.9% | [15] 19%

C[C@@H]1C(=O)N(C[C@H](Cc2ccccc2)NC(=O)OCc2ccccc2)[C@]1(Cc1ccccc1)C(=O)OC(C)(C)C
inactive: [1] 87.1% | [2] 40.5% | [3] 79.5% | [4] 66.4% | [5] 71.2% | [6] 65.7% | [7] 69.6% | [8] 87.1% | [9] 66.1% | [10] 62.9% | [11] 56.3% | [12] 68.7% | [13] 71.7% | [14] 63.2% | [15] 27.5% | [16] 58.8% | [17] 51.9% | [18] 73.3% | [19] 85.3%

COc1ccc(NC(=O)C(=O)c2c[nH]c3ccc(F)cc23)cc1
inactive: [1] 88.9% | [2] 90.6% | [3] 115% | [4] 95.5% | [5] 103% | [6] 94.7% | [7] 102% | [8] 108% | [9] 101% | [10] 99.2% | [11] 88.4% | [12] 99.7% | [13] 104% | [14] 91% | [15] 91.5% | [16] 97.4% | [17] 99.3% | [18] 105% | [19] 109%

CCc1cc(Cc2cc(CC)cc(C(C)(C)C)c2O)c(O)c(C(C)(C)C)c1
inactive: [1] 43.1% | [3] 19.5% | [4] 13.8% | [6] 37.6% | [8] 39.6% | [9] 46.7% | [10] 13.8% | [11] 23.3% | [12] 42.1% | [13] 20% | [14] 16.3% | [15] 15.1% | [17] 25.7% | [18] 10.5% | [19] 46%
active: [2] 8.51% | [5] 5.58% | [7] -2.11% | [16] 6.03%

COc1cc(C(=O)/C=C/c2c(C(F)(F)F)nc3ccccn23)cc(OC)c1OC
inactive: [4] 13.9% | [13] 14.6%
active: [1] -25.8% | [2] -9.61% | [3] 7.53% | [5] -68.8% | [6] -36.1% | [7] -14.9% | [8] -92.8% | [9] -9.93% | [10] -44.2% | [11] -56.5% | [12] 1.22% | [14] -60.2% | [15] 7.45% | [16] -95.2% | [17] -75.6% | [18] -79.8% | [19] -65.2%

C#C[C@]1(O)CC[C@H]2[C@@H]3CC=C4c5sc(N=C(N)N)nc5CC[C@]4(C)[C@H]3CC[C@@]21C
active: [1] 8.62% | [2] -21.1% | [3] -76.2% | [4] -45.4% | [5] -56.6% | [6] -15% | [7] -56.2% | [8] -81.3% | [9] -44.8% | [10] -60.8% | [11] -0.997% | [12] -60.5% | [14] -14.9% | [15] 0.258% | [16] -94.9% | [17] -51.7% | [18] -64.4% | [19] -68.8%
inactive: [13] 18.9%

Fc1ccc(Nc2nc3nonc3nc2Nc2ccc(F)cc2)cc1
inactive: [1] 23.8% | [6] 18.5% | [13] 23%
active: [2] 9% | [3] 1.97% | [4] -20.5% | [5] 9.9% | [7] -20.7% | [8] -7.76% | [9] -13.5% | [10] 6.25% | [11] 2.83% | [12] -12.9% | [14] -6.58% | [15] 1.43% | [16] -46.4% | [17] 3.98% | [18] 2.74% | [19] 4.39%

Cc1nc(Nc2ccc(NC(=S)Nc3ccccc3)cc2)nc2nc(Nc3cccc(Cl)c3)[nH]c(=O)c12
inactive: [1] 123% | [2] 71.8% | [3] 120% | [4] 84.7% | [6] 104% | [7] 116% | [8] 67.5% | [9] 98.9% | [10] 98.2% | [11] 114% | [12] 84.7% | [13] 102% | [14] 92% | [15] 93.1% | [16] 102% | [17] 102% | [18] 92% | [19] 93.2%
active: [5] -12.9%

Cc1csc(NC(=O)c2sc3nc(-c4cccs4)ccc3c2N)n1
inactive: [1] 96.4% | [2] 90.2% | [3] 99.6% | [4] 93.4% | [5] 107% | [6] 102% | [7] 99.7% | [8] 96.9% | [9] 109% | [10] 102% | [11] 102% | [12] 102% | [13] 112% | [14] 91.3% | [15] 82.6% | [16] 92.2% | [17] 98.2% | [18] 95.1% | [19] 115%

COc1ccc(OC)c(Nc2nc3nonc3nc2Nc2cccc(Br)c2)c1
inactive: [1] 26% | [2] 10.2% | [3] 11.3% | [5] 23.7% | [6] 21.1% | [10] 13.1% | [13] 14.6% | [17] 18.7% | [19] 30.2%
active: [4] -8.18% | [7] -19.3% | [8] -7.16% | [9] -12.5% | [11] 3.47% | [12] 3.07% | [14] 3.05% | [15] 1.15% | [16] -47.8% | [18] 4.56%

CC1(C)CC(=O)c2c(ccc(C(=O)C[C@H](N)CO)c2N)O1
inactive: [1] 38% | [2] 37.1% | [3] 48.6% | [4] 54.6% | [5] 44.1% | [6] 34.2% | [7] 42.9% | [8] 23.7% | [9] 49.1% | [12] 75.9% | [13] 34.7% | [14] 14.8% | [15] 45.3% | [16] 47.2% | [19] 38%
active: [10] 4.43% | [11] 2.53% | [18] -61.7%

O=c1[nH]c(=O)n(C2CC(O)C(CO)O2)cc1CO (stereo unspecified)
inactive: [1] 111% | [2] 82.3% | [3] 90.1% | [4] 102% | [5] 99.5% | [6] 99.8% | [7] 110% | [8] 95.7% | [9] 103% | [10] 98.7% | [11] 105% | [12] 84.3% | [13] 30.2% | [16] 108% | [17] 79.2% | [18] 96.1% | [19] 101%
active: [14] 2.98%

O=C(O)c1ccccc1C(=O)Nc1ccc(Cl)cc1
inactive: [1] 103% | [2] 68.6% | [3] 109% | [4] 104% | [5] 128% | [6] 94.5% | [7] 101% | [8] 98.6% | [9] 78.3% | [10] 98.5% | [11] 104% | [12] 95.8% | [13] 102% | [14] 89.9% | [15] 96.6% | [16] 93.9% | [17] 48.8% | [18] 63.8% | [19] 96.7%
